Bioassay records (PubChem BioAssay)
A selection: hits, their analogues and other compounds. The true share with any hit is near 2.1%.
Gli-Sufu block = Gli-Sufu pathway antagonists, primary screen, luciferase luminescence, Sufu-KO-LIGHT cells, uHTS; Sufu-KO-LIGHT fibroblasts, Gli luciferase reporter luminescence; inhibition, % at 5 µM; actives 0.74% (n = 340,000); AID 588413, 2011;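 active = inhibition above about 55%, limit read from the data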;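 also: 0% = DMSO-treated cells and 100% = wells with medium but no cells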
Env fusion inh = inhibitors of HIV-1 Env-driven cell-cell fusion, primary screen, HeLa-JRFL effector, CEM21 target cells, luciferase; inhibition, % at 12.3 µM; actives 1.1% (n = 360,000);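 active = mean replicate inhibition score of at least 50 and every replicate individually at or above 50; inconclusive = only one of the two criteria met; inactive = mean below 50 and not all replicates reaching 50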;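 also: 0% = plate neutral controls and 100% = maraviroc near 300 nM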
COUP-TFII inh = NR2F2 transcriptional activity inhibitors, primary screen, cell-based, luciferase reporter, HEK293T, luminescence; COUP transcription factor 2 (Homo sapiens), P24468; HEK293T NGFI-A luciferase reporter; inhibition, % at 8.6 µM; actives 0.7% (n = 370,000); AID 686940, 2013;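 active = inhibition above a per-plate cutoff, mean inhibition of test wells between control levels plus 3 SD, cut at about 38% in these data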;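 also: cells cotransfected with COUP-TFII expression vector driving the NGFI-A reporter; 0% = median of COUP-TF2 test wells and 100% = reporter-only cells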
aDG glyco act = activators of alpha-DG glycosylation, primary screen, uHTS, Pro5-aDG cells, AlphaScreen; alpha-DG glycosylation AlphaScreen (IIH6); 0% Pro5, 100% B10-LARGE cell signal; activation, % at 10 µM; actives 0.22% (n = 360,000); AID 624168, 2012;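 active = activation of at least 8% versus controls, or a plate z-score of at least 8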;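 also: Pro5 are CHO cells carrying HIG-tagged alpha-DG that lacks glycosylation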
GalR3 antagonist = GalR3 antagonists in HEK293 cells, primary screen, cell-based, fluorescence readout | HEK293 GalR3-CNG cAMP membrane potential fluorescence; galR3 body fused to GalR1 C-terminus | inhibition, % at 3 µM | Galanin receptor type 3 (Homo sapiens), O60755 | actives 0.44% (n = 360,000);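 active = inhibition above the screen-wide average plus 3 SD, cut at about 13% in these data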;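 also: forskolin and galanin both at EC90 stimulate the cells; cAMP rise reported by CNG channel membrane potential dye signal; 0% = forskolin plus galanin with DMSO and 100% = forskolin alone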
Target sequence (O60755 1-299 limits assumed): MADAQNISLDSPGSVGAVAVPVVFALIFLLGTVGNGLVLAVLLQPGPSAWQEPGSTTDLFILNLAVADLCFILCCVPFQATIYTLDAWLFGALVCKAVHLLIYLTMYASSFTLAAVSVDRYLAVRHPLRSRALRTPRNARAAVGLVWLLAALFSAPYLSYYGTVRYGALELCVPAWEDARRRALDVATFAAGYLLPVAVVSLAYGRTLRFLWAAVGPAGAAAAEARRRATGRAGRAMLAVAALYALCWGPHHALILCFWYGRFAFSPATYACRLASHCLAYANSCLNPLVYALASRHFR
Gli antag conf = Gli-SUFU pathway antagonists, confirmation, single concentration, luciferase luminescence, Sufu-KO-LIGHT cells; shares compounds with Gli-Sufu block; Gli luciferase reporter; inhibition, % at 5 µM; actives 40% (n = 2,500);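 active = mean inhibition at 5 µM reaching about 45%, limit read from the data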;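 also: plate controls were DMSO-treated cells for no effect and wells lacking cells for full effect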
Gli cytotox = cytotoxicity in Sufu-KO-LIGHT cells, confirmation, cytotoxicity control for Gli-SUFU antagonist project, cell-based, ATP luminescence, single concentration; actives 32% (n = 2,500); cytotoxicity, % at 5 µM; shares compounds with Gli-Sufu block;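 active = mean cytotoxicity at 5 µM above about 25%, limit read from the data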;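 also: cells exposed to compound overnight for roughly 16 to 18 hours; plate controls were DMSO wells with cells for no effect and medium without cells for full effect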
Wnt3a counter = Wnt3a reporter signal inhibition, confirmation, counter-screen for Gli-SUFU antagonist project, Wnt-LIGHT cells, luminescence, single concentration | shares compounds with Gli-Sufu block | Wnt3a-driven luciferase reporter | inhibition, % at 6.25 µM | actives 20% (n = 2,500);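 active = mean inhibition above about 25%, limit read from the data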
Numbers without * were called inactive; ? = inconclusive; . = not tested or not shown; [ ] = another dose, or the depositor's remark.

SMILES	Gli-Sufu block	Env fusion inh	COUP-TFII inh	aDG glyco act	GalR3 antagonist	Gli antag conf	Gli cytotox	Wnt3a counter
CCOC(=O)c1sc(NC(=O)CSc2nc3cccnc3n2C)nc1C	20	39	12	0	-11	.	.	.
Cc1ccc(S(=O)(=O)NCCC(=O)N2CCCCCCC2)cc1	96*	7	11	0	-2	13	1	-11
CCOc1ncccc1C(=O)Nc1cc(S(=O)(=O)N2CCCCC2)ccc1C	4	7	-19	0	-4	.	.	.
COC1C(CO)OC(n2c3c(Cl)cccc3c3c4c(c5c6cccc(Cl)c6[nH]c5c32)C(=O)NC4=O)C(O)C1O (configuration not stated)	62*	-102	3	0	-4	37	26*	30*
C/C(=N\Nc1ccc2nncn2n1)c1ccc(Br)s1	62*	-9	-6	0	3	29	25	-4
O=C(Nc1cccc(C(F)(F)F)c1)C1CCN(S(=O)(=O)c2ccc(N3CCCC3=O)cc2)CC1	53	29	27	2	-4	58*	24	-9
CC(C)CC1NC(=O)N(CC(=O)Nc2ccc3c(c2)CCC3)C1=O (configuration not stated)	2	-18	-30	0	-7	.	.	.
CCN1C(=O)CC(c2ccccc2)N(C2CCCC2)c2nc(Nc3ccc(C(=O)NC4CCN(C)CC4)cc3OC)ncc21 (configuration not stated)	16	.	.	0	.	.	.	.
COc1ccc(S(=O)(=O)N(C)C[C@H]2Oc3ncc(/C=C/c4ccccc4)cc3C(=O)N([C@H](C)CO)C[C@@H]2C)cc1	.	24[16.7 µM]	.	.	.	.	.	.
CCN1C(=O)/C(=C/C=C2/Sc3ccc4ccccc4c3N2CCO)SC1=S	4	-24	5	0	-3	.	.	.
CC1CCN(S(=O)(=O)c2ccc(NC(=O)c3ccncc3)cc2)CC1	16	28	27	1	-6	.	.	.
O=C(Nc1ccccc1Oc1cccnc1)C1CCCN(Cc2ccccc2O)C1 (configuration not stated)	51	3	-1	1	-9	14	28*	-12
C[C@@H]1CN([C@@H](C)CO)C(=O)Cc2cc(NC(=O)Nc3cccc4ccccc34)ccc2O[C@H]1CN(C)Cc1ccncc1	.	-3[16.7 µM]	.	.	.	.	.	.
CCn1c(SCC(=O)NCC2CCCO2)nc2c([nH]c3ccccc32)c1=O (configuration not stated)	10	24	0	0	-2	.	.	.
C[C@@H]1CN([C@@H](C)CO)C(=O)c2cc(C#CCN(C)C)cnc2O[C@@H]1CN(C)Cc1ccc2c(c1)OCO2	.	-1[16.7 µM]	.	.	.	.	.	.
CCOC(=O)C1=CN(Cc2ccco2)S(=O)(=O)N(CC)C1c1ccccc1 (configuration not stated)	53	7	11	0	-6	12	3	-10
COc1cc(C2C3=C(COC3=O)Oc3cc4c(cc32)OCO4)cc(OC)c1OC(C)=O (configuration not stated)	63*	37	-73	0	-3	50*	63*	-2
COc1cc(C2c3cc4c(cc3OC(NNC(N)=O)C2C)OCO4)cc(OC)c1OC (configuration not stated)	56*	15	-67	0	3	55*	62*	8
CCOC(=O)Cn1c(S(=O)(=O)Cc2ccccc2)nc2ccccc21	-3	?	3	0	.	.	.	.
COc1ccc(-c2ccc3n(c2=O)C[C@@H]2[C@@H](CO)[C@H](C(=O)N4CCOCC4)N[C@H]32)cc1	.	-6[16.7 µM]	.	.	.	.	.	.
O=C(N=Nc1c(O)[nH]c2ccc(Br)cc12)c1ccccc1-n1cccc1	57*	.	-37	-1	-9	32	34*	-59
COCCOc1nc2c(c(=O)n(C)c(=O)n2C)n1Cc1cccc(OC)c1	52	.	18	1	-4	44	21	23
CCc1nnc(NC(=O)c2cc(-c3ccco3)nc3ccccc23)s1	61*	-4	5	0	2	9	11	-5
Cc1ccc(CNc2nc(C)cs2)cc1	73*	-22	-41	0	-4	-60	21	-59
